# Sampled rows, rich in hits. Any-hit rate of the full collection: about 5.7%.
# GLP-1R inv ag – inverse agonists of human GLP-1 receptor | AID 624417 | P43220 | HEK293 GLP-1R CRE-luciferase, luminescence, 24 h; GLP-1R form is constitutively active | actives 1.6% (n = 410,000) | Potency, µM (titrated, usually from 38.3 µM), without a hit: top-dose activity change, negative = inhibition, hits mostly inhibitors; also: potency is read from the fitted curve at half-maximal effect; % is scaled to controls: 0 for no effect and ±100 for the full control effect; nearly all actives have a fitted effect of over 55% in size
#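 GLP-1R inverse agonism mode: basal reporter luminescence in engineered HEK293 cells measured after one day of compound exposure at 37 deg C, with a 12 min room-temperature detection step.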
# HEK293 tox – cytotoxic in the GLP-1 receptor inverse agonist counter-screen | actives 0.13% (n = 410,000) | HEK293 cAMP-luciferase reporter cells, luminescence, 24 h | Potency, µM (doses to about 38.3 µM), for inactives: at the top dose activity change, negative = inhibition, actives largely listed as inhibitors;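 also: loss of luciferase light is scored as toxicity; potency is read from the fitted curve at half-maximal effect; % is scaled to controls: 0 for no effect and ±100 for the full control effect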
#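 MLSMR compounds, 24 hr on cells at 37 deg C/5% CO2; luminescence after luciferase reagent (12 min RT). Inhibition counted as the undesired cytotoxic outcome.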
# GLP1R ag – agonists of human GLP-1 receptor; AID 624172; actives 0.007% (n = 380,000); P43220; HEK293 GLP-1R CRE-luciferase, luminescence, 4-6 h; cells express a hypersensitive GLP-1R form; Potency, µM (series often up to 45.6 µM), without a hit: top-dose activation, most hits filed as activators; also: potency is read from the fitted curve at half-maximal effect; % of control where 0% means no effect
# ClpP mod – qHTS Assay for Activators of ClpP; purified B. subtilis ClpP, FRET peptide cleavage, 20 min; Potency, µM (highest dose often 57.5 µM), for the others: top-dose activity change, negative = active; actives 1.9% (n = 340,000); active = well fitted falling curve with a large enough effect; inconclusive = small, poorly fitted or top-dose-only effect; inactive = no such curve, though single readings can be large or run the other way; also: potency is read from the fitted curve at half-maximal effect; the source files actives as falling curves though it sought activators and does not explain the sign; nearly all actives have a fitted effect of over 65% in size
#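 FRET quenching reversal measured ClpP activation: 10 microg/mL B. subtilis ClpP at pH 8 with the FRET-FV decapeptide, read at 430 nm after 320 nm excitation. The 20-min minus 0-min signal was scaled between DMSO/no-enzyme wells and ADEP (5.8 microM final).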
# DRD3 agonist – activates the human D3 dopamine receptor. P35462. D3R DiscoveRx beta-arrestin cells, luminescence, 90 min. max activation, %. actives 0.58% (n = 410,000). AID 652048; in the data active = max activation above about 30%; also: 0% is about no effect
#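 Agonist-mode cell screen: cells plated at 1500/well and incubated overnight at 37 °C, then exposed to library compounds for 90 min at 37 °C. Detection reagent was added for 30–60 min at room temperature, and luminescence was read.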
# DRD3 antagonist – antagonists of human D3 dopamine receptor; max response, negative = inhibition, %; AID 652054; P35462; D3R cells, DiscoveRx beta-arrestin luminescence, antagonist mode; hits give low values; actives 2.5% (n = 360,000); in the data active = max response below about -50%; inconclusive = no clear call, values can overlap the other calls; also: % is scaled to controls: 0 for no effect and ±100 for the full control effect
#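 Cells plated overnight at 1500 cells/well, then exposed to library compounds with dopamine controls for 90 minutes at 37 degrees C. DiscoveRx reagent added for 30–60 minutes at room temperature; luminescence read, quantitative HTS format.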
# An asterisk follows results filed as active; ? = inconclusive; . = no result given. Unless noted, calls follow the shape of the dose curve; as a rule, active = well fitted curve in the direction sought with a large enough effect; inconclusive = small, poorly fitted or top-dose-only effect, or another doubt; inactive = no such curve, though single readings can be large; an effect the other way counts as inactive or inconclusive.
SMILES,GLP-1R inv ag,HEK293 tox,GLP1R ag,ClpP mod,DRD3 agonist,DRD3 antagonist
N#Cc1nc(-c2ccc(COc3ccc(Cl)cc3)o2)oc1N1CCC(C(N)=O)CC1,-13%,-4%,.,32µM*,0,.
Cc1[nH]c2ccc(Br)cc2c(=O)c1CN1CCOCC1,-17%,76%,9%,0%,0,-70*
COc1ccc(-c2ccc3oc(-c4ccc(OC)cc4)c(-c4ccc(OC)cc4)c3c2)cc1,19%,10%,-6%,4%,72*,15
CCC(C(=O)Nc1cc(C)nn1-c1nc(C)cc(C)n1)c1ccccc1 (stereo unspecified),3.5µM*,?,19%,-3%,-3,-8
CCCCCCc1cc2cc(-c3nnc(-c4ccccc4O)o3)c(=O)oc2cc1O,8%,134%,1%,0%,15,45
N#Cc1cc(-c2ccc(Cl)cc2)cn(Cc2c(Cl)cccc2Cl)c1=O,-6%,6%,-14%,25µM*,0,-50*
Cc1csc(N/N=C/c2ccccc2F)n1,12%,-14%,15%,.,2,-11
COc1ccc2oc(C(=O)OC(C)C(=O)Nc3ccc(N4CCOCC4)cc3)c(C)c2c1 (stereo unspecified),4%,-11%,-3%,-18%,1,0
COc1ccc(CCNc2nc(-c3ccccc3OC)cc(C(F)(F)F)n2)cc1OC,3.5µM*,15%,3%,?,8,.
Cc1ccc(Cl)cc1NC(=O)CSc1ccc(C(=O)O)cn1,7%,-10%,.,-1%,1,.
COc1cc(C)ccc1OCCn1c(-c2ccc(Cl)cc2)nc2ccccc2c1=O,4%,-2%,.,0%,-10,.
O=C(Nc1cccc(Cl)c1)c1nc[nH]c1C(=O)Nc1ccccc1F,24%,-1%,0%,1%,-3,-17
COc1ccccc1N(C)S(=O)(=O)c1ccc(Cl)c(C(=O)NNC(=O)c2ccccc2O)c1,11µM*,-12%,-3%,0%,18,12
Cc1cc(C)nc(SCC(=O)Nc2nc(-c3ccccc3)c(-c3ccccc3)o2)n1,?,-16%,-5%,-24%,33*,43
COc1ccccc1C(=O)N1c2ccccc2C(C)(c2ccc(Cl)cc2)CC1(C)C (stereo unspecified),?,-8%,.,-5%,-11,.
Cc1ccc(-n2[nH]c(=O)c3cccnc32)cc1,-4%,4%,-2%,0%,-26,-6
CN(Cc1nc2ccccc2c(=O)[nH]1)C(=O)c1ccccc1OCc1ccc(Cl)cc1,?,-5%,16%,-1%,-3,-7
Cc1cc(C)n(-c2nc(NC(C)C)nc(NC(C)C)n2)n1,?,?,-2%,0%,-2,-51*
CCOC(=O)C1(C(F)(F)F)N=C(c2cccnc2)OC(N2CCOCC2)=N1 (stereo unspecified),20%,-1%,0%,2%,-2,-59*
Brc1ccccc1OCCOc1cccc2cccnc12,-1%,-7%,6%,-18%,3,8
Cc1ccc(C(=O)N2c3ccc(C)cc3C(C)(c3ccccc3)CC2(C)C)cc1 (stereo unspecified),?,7%,.,-5%,2,.
Cc1sc2nc(C(C)C)nc(SCC(=O)N3CCN(C(=O)c4ccco4)CC3)c2c1C,-9%,?,6%,-4%,27,17
COc1ccc(CNc2n[nH]c(-c3ccco3)n2)cc1OC,-3%,-3%,.,-1%,3,.
CC(C)CN1C(=O)C(=O)N(CC(=O)NCc2ccc3c(c2)OCO3)C1=O,-6%,24%,3%,-2%,-3,-52*
CC1CCN(CCCOc2ccc(Cl)cc2Br)CC1,?,-24%,-2%,-2%,-23,-89*
SMILES,GLP-1R inv ag,HEK293 tox,GLP1R ag,ClpP mod,DRD3 agonist,DRD3 antagonist
CCc1ccc(C2C(C(C)=O)=C(C(=O)OC)Nc3nnnn32)cc1 (stereo unspecified),-19%,-2%,0%,14%,-5,-57*
Cc1ccccc1C(=O)NC(=S)Nc1ccc(S(=O)(=O)N2CCOCC2)cc1,-1%,4%,16%,0%,-13,-54*
CCN1CCN(c2sc(S(C)(=O)=O)nc2S(=O)(=O)c2ccc(C)cc2)CC1,-17%,-20%,-6%,1%,-6,-20
CCN(C(=O)CSc1nc2ccccc2n1Cc1ccc(C(=O)OC)cc1)c1ccccc1,-17%,-15%,.,1%,-18,.
CCN(c1ccccc1)S(=O)(=O)c1ccc(NC(=O)c2cc(=O)c3cc(C)cc(C)c3o2)cc1,5%,-10%,.,1%,4,.
CCOC(=O)CN(C(=O)CSc1nnc2c(n1)[nH]c1ccccc12)c1ccccc1,0%,-19%,-2%,3%,1,-73*
COc1ccc(-n2nc(C(=O)N3CCCCC3)c3c4ccccc4n(C)c3c2=O)cc1Cl,2%,-4%,.,45%,-10,.
O=S(=O)(NCCCN1CCN(c2ccccc2F)CC1)c1cccc2cccnc12,?,?,-1%,-2%,5,-96*
O=C(NCCc1ccccc1)c1nn(-c2ccccc2Cl)nc1CO,11%,-11%,.,0%,-3,.
CCOC(=O)C1CCCN(c2c(C(=O)c3ccccc3)cnc3ccc(F)cc23)C1 (stereo unspecified),-16%,5%,.,-2%,-9,.
COc1ccc(OC)c(S(=O)(=O)N2CCN(c3ccccn3)CC2)c1,-1%,-2%,22%,-9%,-3,-104*
S=C1NC[C@H](CC2CCCCC2)N1CCc1cccc2ccccc12,7.9µM*,-10%,-4%,-4%,2,0
Nc1nc(Nc2ccc(Cl)cc2)nc2ccccc12,?,2%,0%,?,-3,9
CC(C)C(=O)NC(c1ccccc1Cl)c1c(O)ccc2ccccc12 (stereo unspecified),0%,8%,-5%,25µM*,-12,2
Clc1ccc(N2CCN(Cc3nnc(-c4ccc5c(c4)OCO5)o3)CC2)cc1,-11%,-1%,.,-11%,8,.
Cc1cc(C)cc(Cn2ncc(Cl)c(Cl)c2=O)c1,?,-2%,-41%,-2%,-9,-59*
O=c1c2ccccc2nc(SCc2nc(-c3ccccc3)no2)n1-c1ccc(F)cc1,3.5µM*,-7%,-2%,-1%,-11,?
O=C(CNC(=O)c1ccco1)OCC(=O)c1ccc([N+](=O)[O-])cc1,1%,16%,0%,-2%,32*,-2
Cc1ccc(S(=O)(=O)NN=C(c2ccccc2)c2cccs2)cc1,?,14%,-2%,1%,-12,0

# High-throughput results: PubChem, National Center for Advancing Translational Sciences (NCATS)
